For 13 molecules, growth results are on record in PubChem BioAssay (NCI).

Compounds without any hit were thinned out: in the full panel of roughly 83,000, 20% have a hit.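 A percent growth of 40 corresponds to 60% growth inhibition; 0 means no net growth; -100 means all cells died. Active threshold: below 10.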 Calls of active or inactive are those of the source.

The assay relates to SNB-75 CNS. The assay is described as follows: NCI-60 one-dose screen, 48 h (100 = growth as untreated, 0 = no growth, -100 = all killed). The note with it: 10 µM unless noted.
Take `CCN(CC)c1ccc(/C=C/C(=O)c2ccc(Nc3nc(Nc4ccccc4)nc(Nc4ccccc4)n3)cc2)cc1`: the growth was 26.8% (inactive).

Regarding `COC(=O)[C@H]1CCCN1C[C@@H](O)CN1C(=O)/C(=C\c2cc(OC)c(OC)c(OC)c2)c2ccccc21`, the growth was 86% (inactive).

Turning to `CN(C)c1ccc(Nc2cc(-c3cccc(OC(F)(F)F)c3)nc3ccc(N4CCCC4)cc23)cc1`, the growth was 55% (inactive).

With `O=C(Nc1cc(Cl)ccc1O)c1ccc(Nc2ccnc(C(F)(F)F)c2)cc1`, the growth was 69.2% (inactive).

For the molecule `COc1cc(OC)c2sc(-c3ccc(-n4cncc4-c4ccc(OC)c(OC)c4)cc3)nc2c1`, the growth is 87.1% (inactive).

Turning to `O=C1c2cccnc2C(=O)c2c1c(C(=O)NCCCN1CCCCC1)c1ccccn21`, the growth is -95.3% (active).

For the molecule `CCOC(=O)c1ccc2[nH]c(O)c(C(=Nc3ccc(N(C)C(=O)CN4CCN(C)CC4)cc3)c3ccccc3)c2c1`, the growth was -99.2% (active).

Consider `CCN1C(=O)N(CC)C2C1NN=c1s/c(=C\c3cccc([N+](=O)[O-])c3)c(=O)n12` (stereo not drawn), for which the growth was 22% (inactive).

Turning to `CC1=C(Nc2ccc(N3CCN(C)CC3)cc2)C(=O)c2cncnc2C1=O`, the growth is 131% (inactive).

`O=C1Nc2ccc(Br)cc2/C1=N/c1n[nH]c(=S)s1`: the growth was 74.5% (inactive).

In the case of `CCN(c1ccc(Cl)cc1)c1nc(-c2ccc([N+](=O)[O-])cc2)cs1`, the growth is 96.8% (inactive).

Consider `C=C(C)[C@@H]1CC[C@]2(C)[C@H](CC=C3[C@@H]4[C@H](C)[C@@H](C)CC[C@]4(CO)CC[C@]32C)[C@@]1(C)CCCN`, for which the growth is 18.5% (inactive).

For `O=C(/C=C(/C=C/c1cccc2[nH]ccc12)OB(F)F)/C=C/c1cccc2[nH]ccc12`, the growth was -40.4% (active).
